# Source: the supplement of paper PMC4466140
# Columns and labels:
# Test in all cases: SPOT peptide array binding signal intensity (averaged, normalized) (arbitrary units (background-subtracted, floor 0; scale differs between SH3 domains)); higher = stronger binding of the SH3 domain to the peptide
# [1] = biological target: AgAbp1
# Experimental: (§1)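 GST-tagged SH3 domains from S. cerevisiae (Sc), A. gossypii (Ag), C. albicans (Ca) and S. pombe (Sp) were incubated at 10 ug/ml overnight at 4 C on cellulose SPOT membranes carrying 292 synthetic 15-mer peptides mined from the S. cerevisiae proteome (cysteines replaced by serines). Binding was detected with anti-GST antibody, HRP secondary and chemiluminescence, quantified with Genespotter, and reported as normalized spot intensities averaged over biological replicates.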
# [2] = biological target: AgBbc1
# Experimental: as §1
# [3] = biological target: AgBem1-D1
# Experimental: as §1
# [4] = biological target: AgBzz1-D1
# Experimental: as §1
# [5] = biological target: AgBzz1-D2
# Experimental: as §1
# [6] = biological target: AgCyk3
# Experimental: as §1
# [7] = biological target: AgFus1
# Experimental: as §1
# [8] = biological target: AgHof1
# Experimental: as §1
# [9] = biological target: AgHse1
# Experimental: as §1
# [10] = biological target: AgLsb1
# Experimental: as §1
# [11] = biological target: AgLsb4
# Experimental: as §1
# [12] = biological target: AgMyo5
# Experimental: as §1
# [13] = biological target: AgNbp2
# Experimental: as §1
# [14] = biological target: AgRvs167
# Experimental: as §1
# [15] = biological target: AgSho1
# Experimental: as §1
# [16] = biological target: AgSla1-D1-D2
# Experimental: as §1
# [17] = biological target: AgSla1-D3
# Experimental: as §1
# [18] = biological target: CaAbp1-D1
# Experimental: as §1
# [19] = biological target: CaAbp1-D2
# Experimental: as §1
# [20] = biological target: CaBbc1
# Experimental: as §1
# [21] = biological target: CaBem1-D1
# Experimental: as §1
# [22] = biological target: CaBzz1-D1
# Experimental: as §1
# [23] = biological target: CaBzz1-D2
# Experimental: as §1
# [24] = biological target: CaCyk3
# Experimental: as §1
# [25] = biological target: CaFus1
# Experimental: as §1
# [26] = biological target: CaHof1
# Experimental: as §1
# [27] = biological target: CaHse1
# Experimental: as §1
# [28] = biological target: CaLsb1
# Experimental: as §1
# [29] = biological target: CaLsb4
# Experimental: as §1
# [30] = biological target: CaMyo5
# Experimental: as §1
# [31] = biological target: CaNbp2
# Experimental: as §1
# [32] = biological target: CaRvs167
# Experimental: as §1
# [33] = biological target: CaRvs167-3
# Experimental: as §1
# [34] = biological target: CaSho1
# Experimental: as §1
# [35] = biological target: CaSla1-D1-D2
# Experimental: as §1
# [36] = biological target: CaSla1-D3
# Experimental: as §1
# [37] = biological target: ScAbp1
# Experimental: as §1
# [38] = biological target: ScBbc1
# Experimental: as §1
# [39] = biological target: ScBem1-D1
# Experimental: as §1
# [40] = biological target: ScBzz1-D1
# Experimental: as §1
# [41] = biological target: ScBzz1-D2
# Experimental: as §1
# [42] = biological target: ScCyk3
# Experimental: as §1
# [43] = biological target: ScFus1
# Experimental: as §1
# [44] = biological target: ScHof1
# Experimental: as §1
# [45] = biological target: ScHse1
# Experimental: as §1
# [46] = biological target: ScLsb1
# Experimental: as §1
# [47] = biological target: ScLsb2
# Experimental: as §1
# [48] = biological target: ScLsb3
# Experimental: as §1
# [49] = biological target: ScLsb4
# Experimental: as §1
# [50] = biological target: ScMyo3
# Experimental: as §1
# [51] = biological target: ScMyo5
# Experimental: as §1
# [52] = biological target: ScNbp2
# Experimental: as §1
# [53] = biological target: ScPex13
# Experimental: as §1
# [54] = biological target: ScRvs167
# Experimental: as §1
# [55] = biological target: ScSho1
# Experimental: as §1
# [56] = biological target: ScSla1-D1-D2
# Experimental: as §1
# [57] = biological target: ScSla1-D3
# Experimental: as §1
# [58] = biological target: SpAbp1-D1
# Experimental: as §1
# [59] = biological target: SpBbc1
# Experimental: as §1
# [60] = biological target: SpBzz1-D1
# Experimental: as §1
# [61] = biological target: SpBzz1-D2
# Experimental: as §1
# [62] = biological target: SpCyk3
# Experimental: as §1
# [63] = biological target: SpHof1
# Experimental: as §1
# [64] = biological target: SpHof1-2
# Experimental: as §1
# [65] = biological target: SpHof1-3
# Experimental: as §1
# [66] = biological target: SpHse1
# Experimental: as §1
# [67] = biological target: SpLsb1
# Experimental: as §1
# [68] = biological target: SpLsb4
# Experimental: as §1
# [69] = biological target: SpMyo1
# Experimental: as §1
# [70] = biological target: SpNbp2
# Experimental: as §1
# [71] = biological target: SpPex13
# Experimental: as §1
# [72] = biological target: SpRvs167
# Experimental: as §1
# [73] = biological target: SpSla1-D1-D2
# Experimental: as §1
# [74] = biological target: SpSla1-D3
# Experimental: as §1
binder,measurement,setting,value
AERNYAPRLPRRETS,SPOT peptide array binding signal intensity,[1],20
same,SPOT peptide array binding signal intensity,[2],69.8
same,SPOT peptide array binding signal intensity,[3],44.8
same,SPOT peptide array binding signal intensity,[4],77
same,SPOT peptide array binding signal intensity,[5],128
same,SPOT peptide array binding signal intensity,[6],1
same,SPOT peptide array binding signal intensity,[7],3.25
same,SPOT peptide array binding signal intensity,[8],124
same,SPOT peptide array binding signal intensity,[9],87.5
same,SPOT peptide array binding signal intensity,[10],289
same,SPOT peptide array binding signal intensity,[11],3440
same,SPOT peptide array binding signal intensity,[12],≤ 0
same,SPOT peptide array binding signal intensity,[13],128
same,SPOT peptide array binding signal intensity,[14],340
same,SPOT peptide array binding signal intensity,[15],≤ 0
same,SPOT peptide array binding signal intensity,[16],1.5
same,SPOT peptide array binding signal intensity,[17],≤ 0
same,SPOT peptide array binding signal intensity,[18],84
same,SPOT peptide array binding signal intensity,[19],61
same,SPOT peptide array binding signal intensity,[20],454
same,SPOT peptide array binding signal intensity,[21],25.5
same,SPOT peptide array binding signal intensity,[22],171
same,SPOT peptide array binding signal intensity,[23],62.6
same,SPOT peptide array binding signal intensity,[24],9
same,SPOT peptide array binding signal intensity,[25],23.8
same,SPOT peptide array binding signal intensity,[26],7.5
same,SPOT peptide array binding signal intensity,[27],222
same,SPOT peptide array binding signal intensity,[28],4.75
same,SPOT peptide array binding signal intensity,[29],4670
same,SPOT peptide array binding signal intensity,[30],5.5
same,SPOT peptide array binding signal intensity,[31],52.5
same,SPOT peptide array binding signal intensity,[32],1200
same,SPOT peptide array binding signal intensity,[33],≤ 0
same,SPOT peptide array binding signal intensity,[34],22.5
same,SPOT peptide array binding signal intensity,[35],19
same,SPOT peptide array binding signal intensity,[36],0.75
same,SPOT peptide array binding signal intensity,[37],27.8
same,SPOT peptide array binding signal intensity,[38],22.4
same,SPOT peptide array binding signal intensity,[39],6
same,SPOT peptide array binding signal intensity,[40],56.8
same,SPOT peptide array binding signal intensity,[41],73.8
same,SPOT peptide array binding signal intensity,[42],2.25
same,SPOT peptide array binding signal intensity,[43],≤ 0
same,SPOT peptide array binding signal intensity,[44],17.1
same,SPOT peptide array binding signal intensity,[45],42
same,SPOT peptide array binding signal intensity,[46],184
same,SPOT peptide array binding signal intensity,[47],158
same,SPOT peptide array binding signal intensity,[48],6160
same,SPOT peptide array binding signal intensity,[49],3130
same,SPOT peptide array binding signal intensity,[50],0.75
same,SPOT peptide array binding signal intensity,[51],≤ 0
same,SPOT peptide array binding signal intensity,[52],283
same,SPOT peptide array binding signal intensity,[53],252
same,SPOT peptide array binding signal intensity,[54],2200
same,SPOT peptide array binding signal intensity,[55],268
same,SPOT peptide array binding signal intensity,[56],206
same,SPOT peptide array binding signal intensity,[57],13
same,SPOT peptide array binding signal intensity,[58],50.5
same,SPOT peptide array binding signal intensity,[59],7.25
same,SPOT peptide array binding signal intensity,[60],332
LKRITSPPLPPRADS,SPOT peptide array binding signal intensity,[31],47
same,SPOT peptide array binding signal intensity,[32],2070
same,SPOT peptide array binding signal intensity,[33],9.5
same,SPOT peptide array binding signal intensity,[34],9.5
same,SPOT peptide array binding signal intensity,[35],244
same,SPOT peptide array binding signal intensity,[36],2
same,SPOT peptide array binding signal intensity,[37],16.5
same,SPOT peptide array binding signal intensity,[38],35.2
same,SPOT peptide array binding signal intensity,[39],10
same,SPOT peptide array binding signal intensity,[40],56
same,SPOT peptide array binding signal intensity,[41],18
same,SPOT peptide array binding signal intensity,[42],2
same,SPOT peptide array binding signal intensity,[43],1
same,SPOT peptide array binding signal intensity,[44],234
same,SPOT peptide array binding signal intensity,[45],91.5
same,SPOT peptide array binding signal intensity,[46],661
same,SPOT peptide array binding signal intensity,[47],1120
same,SPOT peptide array binding signal intensity,[48],7910
same,SPOT peptide array binding signal intensity,[49],5640
same,SPOT peptide array binding signal intensity,[50],24
same,SPOT peptide array binding signal intensity,[51],≤ 0
same,SPOT peptide array binding signal intensity,[52],77.5
same,SPOT peptide array binding signal intensity,[53],2230
same,SPOT peptide array binding signal intensity,[54],3220
same,SPOT peptide array binding signal intensity,[55],270
same,SPOT peptide array binding signal intensity,[56],492
same,SPOT peptide array binding signal intensity,[57],36.2
same,SPOT peptide array binding signal intensity,[58],118
same,SPOT peptide array binding signal intensity,[59],3
same,SPOT peptide array binding signal intensity,[60],1080
same,SPOT peptide array binding signal intensity,[61],1.75
same,SPOT peptide array binding signal intensity,[62],3
same,SPOT peptide array binding signal intensity,[63],168
same,SPOT peptide array binding signal intensity,[64],17.2
same,SPOT peptide array binding signal intensity,[65],140
same,SPOT peptide array binding signal intensity,[66],47.5
same,SPOT peptide array binding signal intensity,[67],1600
same,SPOT peptide array binding signal intensity,[68],4790
same,SPOT peptide array binding signal intensity,[69],102
same,SPOT peptide array binding signal intensity,[70],≤ 0
same,SPOT peptide array binding signal intensity,[71],≤ 0
same,SPOT peptide array binding signal intensity,[72],3150
same,SPOT peptide array binding signal intensity,[73],1
same,SPOT peptide array binding signal intensity,[74],1.5
